Drawing on PubChem BioAssay (NCI), this text covers growth inhibition for 17 compounds.

Each structure is given as a SMILES string. The panel holds about 79,000 compounds, 15% with a hit somewhere; the sample as a whole holds those more often. Calls of active or inactive are those of the source. Cut-off read from the data, not from the text of the source: active = growth inhibition above about 70%; inactive = the rest.

This experiment in a line: NCI Yeast Anticancer Drug Screen. Data for the rad50 strain (AID 155).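 Note: 0% = growth of vehicle-only cultures of the same strain.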 The settings on record: S. cerevisiae rad50 strain growth inhibition; at 50.0 µM; active compounds read high. In short, it runs like this:
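Yeast carrying a defined DNA repair defect were exposed to test compounds, and growth was compared with vehicle-treated controls to give percent inhibition.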
As for `Cn1nc(Br)c(=O)n(C)c1=O`, the growth inhibition is -17.9% (inactive).
In the case of `O=C(O)[C@H](c1ccccc1)[C@@H](C(=O)O)c1ccccc1` it was -8.25% (inactive); in that of `O=[N+]([O-])/C(C(Cl)=C(Cl)Cl)=C(/Cl)Sc1ccccc1`, 91.8% (active).
For the compound `CSCSCC(CO)NC(=O)/C=C\c1ccccc1` (configuration not stated), the growth inhibition was -0.7% (inactive).
Take `COc1cc([C@@H]2c3cc4c(cc3[C@](C)(O)[C@H]3COC(=O)[C@H]23)OCO4)cc(OC)c1OC`: the growth inhibition is 19.7% (inactive).
Consider `CCN(CC)C(=O)CCC1(C)OCCO1`, for which the growth inhibition is -4.8% (inactive).
In the case of `CCCCCC(=O)OCCCCCO`, the growth inhibition was 13.7% (inactive).
On to `CC(=O)OCC(OC(C)=O)C(OC(C)=O)C(OC(C)=O)C(OC(C)=O)C(C=O)OC(C)=O` (configuration not stated), for which the growth inhibition was -31.6% (inactive).
Take `COCCOC(=O)c1ccc(C(N)=NC2CCCCC2)cc1`: the growth inhibition was -1.2% (inactive).
`CCCCCCCSc1nc2ccc(N=Cc3ccccc3O)cc2s1`: the growth inhibition was -9.8% (inactive).
Consider `CN(C)C1C(CO)C(CO)C1(C)C` (configuration not stated), for which the growth inhibition was -5.5% (inactive).
As to `CSCCCC(N)=O`, the growth inhibition was 1.85% (inactive).
On to `C/C(=N/Nc1ccc([N+](=O)[O-])cc1[N+](=O)[O-])C1=CCCCC1`, for which the growth inhibition was -0.2% (inactive).
The value for `CCCNC(=O)c1ccccc1O` was 9.95% (inactive); that for `Cc1cc2c(C(C)C)c(O)c(O)c(C=Nc3ccc4ccccc4c3)c2c(O)c1-c1c(C)cc2c(C(C)C)c(O)c(O)c(C=Nc3ccc4ccccc4c3)c2c1O` was 7.3% (inactive).
For `C/C(=N\Nc1ccc([N+](=O)[O-])cc1)C(=O)N(C)Nc1ccccc1`, the growth inhibition was -6% (inactive).
Turning to `CNC(=O)OCc1nc(SC(C)C)n(C)c1COC(=O)NC`, the growth inhibition is -16% (inactive).
